Test results: PubChem BioAssay AID1851 (National Center for Advancing Translational Sciences (NCATS), 2009)
Among all 16,000 compounds or so, about 4,000 (25%) were called active. Not shown: some 26% with an inconclusive outcome. Only a sample is shown. Unmarked numbers belong to inactive results. The call rests on the fitted dose curve; in most records, active means well fitted curve in the direction sought with a large enough effect; inconclusive means small, poorly fitted or top-dose-only effect, or effect the other way; inactive means no such curve, though single readings can be large or run the other way.

Target: Cytochrome P450 2C9 (Homo sapiens) (UniProt P11712)
Test: Cytochrome panel assay with activity outcomes
Conditions: recombinant CYP, pro-luciferin dealkylation, luminescence, p450-cyp2c9; series mostly up to 57.1 µM
Experimental: The P450 gene superfamily is involved in the metabolism and clearance of xenobiotics. This assay used various human CYP P450 isozymes to measure the dealkylation of various pro-luciferin substrates to luciferin. The luciferin is then measured by luminescence after the addition of a luciferase detection reagent. Pro-luciferin substrate concentration in the assay was equal to its KM for its CYP P450 isozyme. Inhibitors and some substrates limit the production of luciferin, and decrease measured luminescence.
NCGC Assay Protocol Summary:
1, Reagent, 2 uL, Isozyme and Pro-Luciferin
2, Library compounds, 23 nl, 40 uM to 0.24 nM dilution series
3, Controls, 23 nl, Isozyme specific inhibitor
4, Reagent, 2 uL, NADPH regeneration solution
5, Incubation time, 60 min, Isozyme specific temperature
6, Reagent, 4ul, Detection reagent
7, Incubation time, 20 min, Isozyme specific temperature
8, Detection, 1 sec, ViewLux luminescent read
The luciferase-based P450-GloTM Screening Systems were obtained from Promega (Madison, WI) for CYP 1A2 (V9770), CYP 2C9 (V9790), CYP2 C19 (V9880), CYP 2D6 (V9890), and CYP 3A4 Luciferin-PPXE (V9910) and were adapted for 1,536-well microplates and an automated protocol. The control compounds furafylline for 1A2 (F124), sulfaphenazole for CYP 2C9 (S0758), ketoconazole for CYP 2C19 (K1003), quinidine for 2D6 (Q3625), and ketoconazole for 3A4 (K1003) were purchased from Sigma Aldrich (St. Louis, MO). Recombinant P450 enzymes were obtained from baculovirus constructs expressed in insect cells (BD/Gentest).
Medium-binding white solid Kalypsys plates used. Mixtures kept on ice. 1A2: 10 nM 1A2, 100 uM Luc-ME, 100 mM KPO4; 2C9: 10 nM 2C9, 100 uM Luc-H, 25 mM KPO4; 2C19: 5 nM 2C19, 10 uM Luc-H EGE, 50 mM KPO4; 2D6: 5 nM 2D6, 30 uM Luc-ME EGE, 100 mM KPO4; 3A4: 10 nM, 25 uM Luc-PPXE. All amounts are reflected in their final concentration, working concentration is 2x.
NADPH regeneration solution: 1.3 mM NADP+, 3.3 mM glucose-6-phosphate, 3.3 mM MgCl2, 0.4 U/mL glucose-6-phosphate dehydrogenase for all isozymes, 200 mM KPO4 for 3A4. Mixture prepared at RT but kept on ice during automated run.
RT incubation in auxilliary plate hotel for 1A2, 2D6, and 3A4; 37C for 2C9 and 2C19.
Keywords: P450, CYP1A2, CYP2C19, CYP2C9, CYP2D6, CYP3A4, Luciferase, MLSMR, MLSCN, NIH Roadmap, qHTS, NCGC
On the % scale 0 is the no-effect control and ±100 the full control effect.

Cytochrome P450 2C9 (Homo sapiens), sequence (P11712 whole entry, looked up): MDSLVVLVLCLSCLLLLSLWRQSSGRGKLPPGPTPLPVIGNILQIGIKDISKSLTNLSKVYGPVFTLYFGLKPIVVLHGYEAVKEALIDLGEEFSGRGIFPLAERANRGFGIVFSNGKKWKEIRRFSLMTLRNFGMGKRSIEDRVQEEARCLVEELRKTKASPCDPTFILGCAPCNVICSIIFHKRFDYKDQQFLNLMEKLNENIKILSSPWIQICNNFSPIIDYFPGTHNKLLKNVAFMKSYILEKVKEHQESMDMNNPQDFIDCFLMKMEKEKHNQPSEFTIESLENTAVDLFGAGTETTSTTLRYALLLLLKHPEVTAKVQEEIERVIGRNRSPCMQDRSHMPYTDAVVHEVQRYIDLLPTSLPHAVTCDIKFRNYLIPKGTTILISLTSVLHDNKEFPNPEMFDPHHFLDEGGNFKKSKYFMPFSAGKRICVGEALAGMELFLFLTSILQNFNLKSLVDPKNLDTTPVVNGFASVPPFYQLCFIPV

| Structure (SMILES) | AC50 | activity, negative = inhibition |
| --- | --- | --- |
| COc1cc2c(cc1O)C[C@H]1c3c(cc(O)c(OC)c3-2)CCN1C |  | -0.572% [at 25.6 µM] |
| CNC[C@H](O)c1ccc(O)c(OC)c1 |  | inactive |
| C[C@]12CC[C@@H]3C(=CCc4cc(O)ccc43)[C@@H]1CCC2=O |  | inactive |
| CC[N@+]1(C)CCC[C@@H](OC(=O)C(O)(c2ccccc2)c2ccccc2)C1 |  | -7.68% [at 25.6 µM] |
| O=c1oc(Cl)c(Cl)c2ccccc12 | 15.8 µM (active) |  |
| c1ccc2cc(CC3=NCCN3)ccc2c1 |  | inactive |
| C[C@@H]1O[C@H](O[C@@H]2CC[C@@]3(C=O)[C@H]4CC[C@@]5(C)[C@@H](C6=CC(=O)OC6)CC[C@@]5(O)[C@@H]4CC[C@]3(O)C2)C[C@H](O)[C@@H]1O |  | inactive |
| CS(=O)(=O)O[C@H]1CN2CCC1CC2 |  | 8.53% [at 11.4 µM] |
| CN1[C@H]2CC(=O)C[C@@H]1[C@@H](O)C2 |  | inactive |
| O=C(Oc1ccc([N+](=O)[O-])cc1)N1CCC(N2CCCCC2)CC1 |  | inactive |
| CC[N+](CC)(CCCNC1=CC(=O)C(NCCC[N+](CC)(CC)Cc2ccccc2)=CC1=O)Cc1ccccc1 |  | inactive |
| CSC([N-]/N=C/c1cccc(C)n1)=[S]=[Cu].CS[C@H]([S-])[N-]/N=C/c1cccc(C)n1 | 0.251 µM (active) |  |
| c1cc(CN2CC3(CCNCC3)C2)ccn1 |  | inactive |
| Cc1ccccc1-c1nc(CS(=O)CC(=O)N2CCC3(CC2)OCCO3)c(C)o1 (stereo unspecified) | 5.01 µM (active) |  |
| C[C@]12N[C@@H](Cc3ccccc31)c1ccccc12 |  | inactive |
| CN1C(=O)CCS(=O)(=O)[C@@H]1c1ccc(Cl)cc1 |  | 8.83% [at 25.6 µM] |
| O=C(O)[C@H]1[C@H](C(=O)O)[C@H]2CC[C@@H]1O2 |  | inactive |
| O=C(C[C@H](c1ccccc1)c1c(O)c2ccccc2oc1=O)c1ccccc1 | 0.631 µM (active) |  |
| COC(=O)[C@H]1C(=O)c2ccccc2O[C@@](C(=O)OC)(c2ccccc2)[C@@H]1c1ccccc1 |  | -6.83% [at 11.4 µM] |
| CCCN[C@@H]1CCc2c(OC)cccc2[C@@H]1C |  | inactive |
| N#C/C(=C\c1ccc(O)c(O)c1)C(N)=S |  | inactive |
| C=CCN1C(=O)NC(=O)/C(=C/c2cccn2C)C1=O |  | inactive |
| COc1cc2c(c(OC)c1OC)-c1ccc(O)c(=O)cc1[C@H](N)CC2 |  | -1.6% [at 25.6 µM] |
| CC(C)c1ccc2c(c1)c(SC(C)(C)C)c(CC(C)(C)C(=O)O)n2Cc1ccc(Cl)cc1 | 6.31 µM (active) |  |
| COCC(=O)N1CCC2(CCCN(Cc3ccncc3)C2)CC1 | 5.01 µM (active) |  |
| COC(=O)[C@@H]1[C@@H](O)[C@@]2(O)c3c(OC)cc(OC)cc3O[C@@]2(c2ccc(OC)cc2)[C@H]1c1ccccc1 |  | -21.1% [at 11.4 µM] |
